Screening results: PubChem, National Center for Advancing Translational Sciences (NCATS)
Shown are actives, neighbours in structure and some others; about 2.4% of the full set was active somewhere.
D2 PAM-1 – positive allosteric modulators of human D2 dopamine receptor; P14416; DiscoveRx D2 beta-arrestin cells, luminescence, 90 min; 100% = 57 uM dopamine signal; potentiation, % (concentration not given with the values); 0.23% of 360,000 active; AID 624464; in the data active = potentiation above about 50%
Target sequence (P14416 whole entry, looked up): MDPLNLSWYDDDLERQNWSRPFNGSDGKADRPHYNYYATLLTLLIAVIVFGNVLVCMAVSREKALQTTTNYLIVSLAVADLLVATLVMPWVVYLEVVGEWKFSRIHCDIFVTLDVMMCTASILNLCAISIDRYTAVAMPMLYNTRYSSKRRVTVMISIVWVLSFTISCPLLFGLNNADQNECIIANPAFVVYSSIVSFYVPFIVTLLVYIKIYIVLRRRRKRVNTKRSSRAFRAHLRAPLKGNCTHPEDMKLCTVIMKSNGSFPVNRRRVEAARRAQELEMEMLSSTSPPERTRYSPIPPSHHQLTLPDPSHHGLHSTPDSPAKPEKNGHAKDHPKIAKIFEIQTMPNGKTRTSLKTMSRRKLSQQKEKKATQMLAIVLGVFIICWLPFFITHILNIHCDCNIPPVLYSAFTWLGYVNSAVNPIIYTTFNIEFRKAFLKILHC
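PathHunter beta-arrestin assay in DiscoveRx D2 cells. Compounds were added with an EC20 of dopamine (50 nM final) for 90 min at 37 deg C. Luminescence was read 1 h after detection reagent, with 57 uM dopamine as the EC100 control.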
D2 ag-1 – D2 dopamine receptor (human) agonism; P14416; HEK293 T-REx D2 cells, calcium flux agonist mode; activation, % at 2 µM; 0.53% of 340,000 active; AID 485358;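 active = activation over 3 SD above normal in the single-dose calcium agonist read, cut at about 30% in these data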; also: 0% is about no effect
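Agonism is scored from calcium flux in a force-coupled, inducible HEK293 cell line expressing D2, read kinetically for 180 s after compound addition against dopamine controls.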
D2 ag-2 – activates the human D2 dopamine receptor | P14416 | DiscoveRx PathHunter D2 beta-arrestin, luminescence, 90 min; 100% = 57 uM dopamine signal | activation, % (concentration not given with the values) | 0.084% of 360,000 active; in the data active = activation above about 40%
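Agonist mode: compounds alone added to overnight-plated D2 PathHunter cells for 90 min at 37 C, with 57 uM final dopamine (EC100) defining full response. Beta-arrestin recruitment detected by chemiluminescent reagent, read after 1 h at ambient temperature.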
D2 PAM-2 – positive allosteric modulators of human D2 dopamine receptor; 0.34% of 340,000 active; potentiation, % at 10 µM; HEK293 T-REx D2, calcium flux, EC20 dopamine potentiation; P14416;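 active = potentiation over 3 SD above the plate norm, cut at about 30% in these data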; also: 0% is about no effect
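Using a no-wash calcium dye in inducible, force-coupled HEK293 Trex cells expressing D2, we tracked fluorescence each second for 180 s after compound, then for 180 s after EC20 dopamine to detect augmented signalling.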
D2 antagonist – D2 dopamine receptor (human) antagonism | AID 485344 | inhibition, % at 10 µM | P14416 | 2% of 340,000 active | HEK293 TREx D2 cells, calcium flux, dopamine EC80; in the data active = inhibition above about 30%; inactive = below that, where a call was filed; also: 0% is about no effect
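Read-out: kinetic calcium fluorescence (1 cycle/s) in inducible HEK293 T-REx D2 cells after an EC80 dopamine addition that followed 180 s compound preincubation. Loss of the dopamine response indicates antagonism.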
Numbers without * were called inactive; · = no result shown; ! = repeats disagree.

SMILES | D2 PAM-1 | D2 ag-1 | D2 ag-2 | D2 PAM-2 | D2 antagonist
O=C(CN1C(=O)c2ccccc2C1=O)Nc1ccccc1N1CCOCC1 | -3 | -1 | 4 | -1 | -18
COc1ccc(C2(c3ccc(OC)cc3)NC(=O)N(CC(=O)NCC(C)c3ccccc3)C2=O)cc1 (centres undefined) | 3 | 5 | -2 | -4 | 68*
CCCCN1C(=O)C(CC(=O)NC(c2ccccc2)c2ccccc2)CC(C(=O)N(C(C)C)C(C)C)=C1C (centres undefined) | -7 | · | -2 | · | ·
CC1CCCCN1C(=O)C12CCC(C)(C(=O)C1)C2(C)C (centres undefined) | 0 | · | -1 | · | ·
C/C(=N\OC(=O)c1c(-c2ccccc2Cl)noc1C)c1ccncc1 | -7 | 0 | -4 | -4 | 3
Cc1ccc(S(N)(=O)=O)c(C)c1N1CCCC1=O | -4 | 0 | -7 | 30* | -5
CCCCNC(=O)C(CC)Sc1nc2ccccc2c(=O)n1CCc1ccc(OC)c(OC)c1 (centres undefined) | · | 0 | · | 6 | ·
Cc1cc(O)ccc1C1(c2ccc(O)cc2C)OC(=O)c2ccccc21 | -3 | 0 | -1 | 7 | -3
CCCOc1ccc(C2c3c(oc4ccccc4c3=O)C(=O)N2CCCN2CCOCC2)cc1 (centres undefined) | 3 | 1 | -2 | -3 | 36*
C=CCOc1ccccc1CN1CCC(Cc2ccccc2)CC1 | -15 | -1 | -3 | -12 | 31*
CN1/C(=C\C(=O)Nc2ccc(Cl)cc2)C(C)(C)c2ccccc21 | -1 | 0 | 4 | 6 | 1
O=C(C1CC1)N1CCc2cc(Br)cc(S(=O)(=O)N3CCOCC3)c21 | 25 | · | 0 | · | ·
CCCCC(=O)NCc1ccc2c(c1)cc(C)n2C | -11 | 1 | -2 | -10 | 34*
Cc1nc(C(=O)NCC(=O)c2ccccc2)c(C(F)(F)F)o1 | -1 | 0 | -5 | -1 | 32*
CCN1CCN(c2nc(Nc3ccc(OC)cc3)nc(N)c2[N+](=O)[O-])CC1 | -22 | -1 | 0 | -10 | 41*
CCN(CC)CCNC(=O)c1c(C)oc2ncnc(N3CCOCC3)c12 | · | · | · | -12 | ·
O=C1CCC(C(=O)N2CCN(c3ccc(F)cc3)CC2)CN1CC1CCCCC1 (centres undefined) | -11 | -1 | -4 | 1 | -1
N/C(=N\c1nc2c(c(=O)[nH]1)CCC2)Nc1ccccc1 | -1 | 0 | 2 | -5 | 30*
COc1ccc(CCNC(=O)[C@@H](NC(N)=O)C(C)C)cc1 | -21 | 10 | 0 | -1 | 50*
Cc1ccc(CNC(=O)c2oc3ccc(S(=O)(=O)N4CCC5(CC4)OCCO5)cc3c2C)cc1 | 17 | · | 2 | -9 | ·
COc1ccc(-c2cc(C(=O)NC3CCCC3)c3ccccc3n2)cc1OC | 0 | · | -2 | · | ·
O=C(Cn1cnc2c(nc3n2CCCCC3)c1=O)Nc1ccc(F)cc1 | · | -1 | · | -1 | ·
CN(C)C=NC(=O)c1cc(C(=O)c2ccccc2)c[nH]1 | -1 | 0 | -2 | 0 | 33*
O=C(N/N=C/c1ccc(N2CCOCC2)s1)c1ccccc1Cl | 1 | 2 | -4 | 3 | 7
CCOC(=O)c1c(C)oc2c1cc(NS(=O)(=O)c1ccc(C)cc1)c1ccccc12 | · | -1 | · | -11 | ·
COc1ccc(C(=O)N/C(=C\c2cc(OC)c(OC)cc2[N+](=O)[O-])C(=O)NCCO)cc1 | 2 | 1 | 0 | -12 | 39*
O=C(COC(=O)/C=C/c1cccc(C(F)(F)F)c1)NCc1ccccc1 | 5 | 1 | -4 | 12 | 33*
